Test results taken from PubChem BioAssay AID2314 (National Center for Advancing Translational Sciences (NCATS), 2010).
The whole screen tested about 300,000 compounds, of which about 37,000 (12%) were called active. This is one part of a sample in which actives are shown more often than they occur. Unmarked numbers belong to inactive results. Rule as the data show it: active = max response mostly above about 13% (no sharp cut-off); inactive = mostly below about 14%.

test: Cycloheximide Counterscreen for Small Molecule Inhibitors of Shiga Toxin; conditions: cell reporter, cycloheximide protein synthesis inhibition counterscreen; active compounds read high; also: read at 38.3 µM for the half of the compounds with a filed dose; 0% is about no effect

SMILES	max response
CCN(CC)CCN1C(=O)C2C(C(=O)Nc3ccc(Br)cc3)C3C=CC2(O3)C1C(=O)NC1CCCCC1 (stereo not drawn)	-5.6%
Cc1cc(Nc2ccccc2)nc(N)n1	7.42%
O=C1Nc2cc(Cl)c(Cl)cc2N(O)N1c1ccccc1Cl	4.44%
CC(C)(C)c1ccccc1NC(=O)CN1C(=O)NC2(CCCC2)C1=O	-4.11%
O=C(/C=C/c1ccco1)NC(=S)Nc1ccccc1Br	21% (active)
COc1ccccc1NC(=O)C(C)OC(=O)CC1CCCC1 (stereo not drawn)	0.793%
Cc1cccc[n+]1CC(=O)c1ccccc1	0.405%
CCCCC(C(=O)NC(C)(C)C)N(Cc1ccccc1)C(=O)c1snc(C(N)=O)c1N (stereo not drawn)	-0.829%
CCc1cccc(CC)c1NC(=O)COc1ccccc1C(=O)c1cc(C#N)c(=O)n(C2CCCCC2)c1	5.88%
Cc1cc(C)nc(-n2nc(C)cc2NC(=O)c2ccc(F)cc2F)n1	-3.69%
N/C(=N\OC(=O)CCc1ccccc1)c1ccc(Cl)cc1	24.7% (active)
CCOc1ccc(NC(=O)c2ccccc2NS(C)(=O)=O)cc1	15.1% (active)
CC(C)c1ccc(OCC(O)CN2CCN(c3ccccn3)CC2)cc1 (stereo not drawn)	-1.42%
O=C(Nc1cccc(Cl)c1)OCc1ccccn1	26.4%
COc1ccc(C2/C=C\CN(C(=O)c3ccc(C)cc3)C(Cc3ccccc3)C(=O)N2Cc2ccc(F)cc2)cc1 (stereo not drawn)	2.85%
CN1CCN(S(=O)(=O)c2cccc(C(=O)O)c2)CC1	-8.28%
COc1ccc(C(CNC(=O)COc2ccccc2OC)N2CCCCC2)cc1 (stereo not drawn)	-6.3%
O=C(CN1CCN(CC(=O)Nc2ccc3c(c2)OCO3)CC1)Nc1ccc(F)cc1	-2.15%
Cc1ccc2c(C)c(C(=O)N(C)CCC3CCCCO3)oc2c1C (stereo not drawn)	17.8%
COc1ccc(S(=O)(=O)N2CCOCC2)cc1C(=O)NC1CCCCC1	-2.56%
Cc1ccc(NN=Nc2nc3c([nH]2)c(=O)n(C)c(=O)n3C)cc1	11.7%
C/C(=N\NC(=O)OC(C)(C)C)c1ccc[nH]1	42.4% (active)
CCCCCCN=C(CC)c1c(O)n(CCCC)c(=O)[nH]c1=O	-2.56%
COC(=O)c1ccc(CSc2nncn2N)cc1	2.72%
O=C(COc1ncnc2c(Cl)cc(Cl)cc12)N1CCN(S(=O)(=O)c2ccccc2)CC1	4.8%

SMILES	max response
CC(C)(C)SCCNC(=O)c1cccc([N+](=O)[O-])c1	19.6% (active)
Cc1ccc(Cn2ncc3c4sc(C)cc4n(C)c3c2=O)c(C)c1	5.87%
Cc1ccc(-n2c(C)cc(/C=N/Nc3ccc([N+](=O)[O-])cn3)c2C)c(C)c1	20.7%
c1ccc(CSCCc2ccncc2)cc1	7.75%
Cc1ccccc1Nc1nc(N)nc(CSc2ccccc2)n1	67% (active)
O=C(CSc1ncccn1)N1CCCC1	-5.34%
C=CCn1c(SCC(N)=O)nnc1-c1cc2c(s1)CCC(CC)C2 (stereo not drawn)	29.3% (active)
CC(=O)c1ccc(NC(=O)C(C)N(C)CC(=O)Nc2ccccc2Cl)cc1 (stereo not drawn)	5.03%
COc1ccc(-n2cc(-c3ccccc3)c3c(=S)nc[nH]c32)cc1	-2.8%
COc1ccc(OC)c(NC(=O)CN(Cc2ccc(Cl)cc2)S(C)(=O)=O)c1	-2.07%
CCN1CCN(c2cc3nc(C)n(Cc4ccccc4)c(=O)c3cc2NC(=O)c2ccccc2F)CC1	-3.92%
O=C(Nc1ccc2oc(-c3ccccc3F)nc2c1)c1ccco1	47.3% (active)
CC(C)C[C@@H](NC(=O)[C@H]1CCCN1C(=O)Cc1ccccc1)C(N)=O	8.92%
CCOC(=O)/C(=N\Nc1ccccc1[N+](=O)[O-])c1csc(Nc2ccccc2)n1	11.6%
COc1cccc(NC(=O)COC(=O)CCOc2ccccc2OC)c1	-1.24%
C[C@H](NC(=O)C1CCN(S(=O)(=O)c2ccccc2)CC1)C(=O)NCc1ccccc1	-2.6%
O=C(Nc1c(-c2ccccc2)nc2c(Br)cc(Br)cn12)c1ccco1	14.7%
C[C@@H](O)[C@@H]1NC(=O)[C@H](CCCCN)NC(=O)[C@H](Cc2c[nH]c3ccccc23)NC(=O)[C@H](Cc2ccccc2)NC(=O)[C@H](Cc2ccccc2)NC(=O)[C@H](CC(N)=O)NC(=O)[C@H](CCCCN)NC(=O)[C@@H](NC(=O)[C@@H]2CCCN2)CSSC[C@@H](C(=O)N[C@@H](CCCCN)C(=O)O)NC(=O)[C@H](CO)NC(=O)[C@H](CO)NC(=O)[C@H](Cc2ccccc2)NC1=O	-1.5%
Fc1ccc(-c2nnc(CSc3nnc(-c4ccc5c(c4)OCO5)o3)o2)cc1	26% (active)
COc1ccc(S(=O)(=O)NCCc2cc3ccc(C)c(C)c3[nH]c2=O)cc1	-6.24%
CC(C)Cc1nc(Nc2ccc(S(=O)(=O)N3CCCC3)cc2)c2nnn(Cc3ccccc3)c2n1	-1.7%
CC(=O)c1c(C)[nH]c(C(=O)Nc2cc(S(=O)(=O)N(C)C)ccc2C)c1C	6.78%
CNC(=O)CSc1nnc(CCc2ccccc2)n1-c1ccccc1	1.1%
CCn1cc(CCC(=O)NCc2ccc(F)cc2)c2ccccc21	5.51%
Cc1ccccc1NC(=O)C(C)c1ccc(-c2ccccc2)c(F)c1 (stereo not drawn)	-5.36%

SMILES	max response
CC(Cc1cccs1)NCc1ccc(Cl)cc1 (stereo not drawn)	8.85%
O=C(N/N=C/c1c(O)n(C2CC2)c(=S)[nH]c1=O)c1ccccc1Cl	19.5% (active)
C=CCN1C(=NC(=O)COc2ccccc2)SC2CS(=O)(=O)CC21 (stereo not drawn)	-13.1%
CCOC(=O)N1CCC(N2Cc3cccc(C(=O)Nc4ccc(S(=O)(=O)N(CC)CC)cc4)c3C2=O)CC1	-7.45%
Cc1nc(C)c(C(=O)Nc2ccc(C)c(F)c2)o1	5.75%
C/C(=N\NC(=O)Cc1ccc(Cl)cc1)c1ccccn1	-1.28%
CC1CCN(c2ccc(C(=O)NCc3ccc4c(c3)OCO4)cc2[N+](=O)[O-])CC1	-5.58%
O=C(CCN1C(=O)C2C3CCC(C3)C2C1=O)Nc1ccc(Cl)cc1Cl (stereo not drawn)	3.53%
Cc1ccccc1NC(=O)c1ccccc1	15.4% (active)
Cc1nn2c(NCCN(C)C)c3c(nc2c1-c1ccccc1)CCC3	-2.49%
O=[N+]([O-])c1ccccc1N/N=C1\CCc2ccccc21	22.3% (active)
O=c1ccc2cc(S(=O)(=O)NCCCc3ccccc3)ccc2[nH]1	0.781%
CC(=O)N(CCCN(C)C)c1nc2ccc(C)cc2s1	7.76%
COc1cccc(NC(=O)N2CCCC2C(=O)NC2CCCCC2)c1 (stereo not drawn)	-2.55%
Cc1ccc(-c2csc(-c3cc(C)on3)n2)cc1	17% (active)
COC(=O)c1ccc(NC(=O)c2ccccc2NS(=O)(=O)c2ccccc2)cc1	7.47%
Cc1ccc(NC(=O)/C(=C\c2ccccc2)NC(=O)c2ccco2)cc1	0.86%
O=C(O)c1ccc(/C=C2\SC(=S)N(NC(=O)c3ccc(Br)cc3)C2=O)cc1	-2.52%
CCCCc1ccc(NC(=S)N2CCCC(CO)C2)cc1 (stereo not drawn)	39.3% (active)
COc1cc(-c2nnn(CC(=O)NCc3ccccc3)n2)cc(OC)c1OC	-0.552%
COc1ccc([N+](=O)[O-])cc1NC(=O)c1ccc(N(Cc2ccccc2C)S(C)(=O)=O)cc1	-0.93%
COC(=O)Nc1ccc(S(=O)(=O)Nc2cc(OC)nc(OC)n2)cc1	8.38%
CCC(CC)c1nnc(NC(=O)/C=C/c2ccco2)s1	17.5%
COc1ccc(-c2csc(N3CCN(Cc4ccc5c(c4)OCO5)CC3)n2)cc1	-4.44%
O=C(Nc1ccc(Cl)cc1)c1cccc(OC(=S)N2CCOCC2)c1	21.3%

SMILES	max response
O=C(C[C@H]1C(=O)N(c2ccc(F)c(F)c2)C[C@@H]1Cc1ccccc1)Nc1ccccc1	2.14%
COc1ccc2c(C)cc3nnnn3c2c1	-1.91%
CCc1ccc(NC(=O)N2CCc3ccccc3C2)cc1	49.7% (active)
CCOc1ccc(C(=O)Nc2c3c(nn2-c2ccccc2)CS(=O)(=O)C3)cc1	-1.43%
CCc1nc(N2CCN(c3nc(C)cc(C)n3)CC2)c2oc3ccccc3c2n1	2.99%
CCN(c1ccccc1)S(=O)(=O)c1ccc(NC(=O)C(C)(C)C)cc1	-3.17%
O=C(Cc1ccc(Cl)c(Cl)c1)Nc1ccc(SC(F)F)cc1	32.1% (active)
O=C(NC1CCCC1)C(c1ccco1)N(C(=O)c1csnn1)c1ccccc1 (stereo not drawn)	-5.09%
CC1CCC(N2CC(=O)N(Cc3ccc4c(c3)OCO4)C(c3ccc(F)cc3)C2=O)CC1 (stereo not drawn)	-2.2%
CCN(CC)CCCNC(=O)c1ccc2c(=O)n(Cc3ccc4c(c3)OCO4)c(=S)[nH]c2c1	5.61%
Cn1c(CCc2ccccc2)nnc1SCC(N)=O	-1.26%
COc1ccccc1OCC(=O)OCn1c(SC)nnc(C)c1=O	-1.41%
Cc1cccc(N=C2NN=C(c3c[nH]c4ccccc34)CS2)c1	25.2% (active)
COc1ccc(CCNC(=O)NS(=O)(=O)c2ccc(C)cc2)cc1OC	-2.33%
Nc1scc(-c2ccncc2)c1Cl	26% (active)
CCOc1ccc(/C=C2\SC(=S)N(NC(=O)c3ccncc3)C2=O)cc1OC	-1.69%
COc1ccc(CCNC(=O)c2c(C)nn(-c3ccccc3)c2Cl)cc1	-2.65%
Cc1cc(-c2nnc(CCC(=O)NC(c3ccccc3)c3ccccc3)o2)no1	25.2% (active)
Cc1nc2sccn2c(=O)c1S(=O)(=O)NCCc1ccccc1	-3.53%
COc1ccc(C(=O)C2CCCN(S(=O)(=O)c3cccc(C)c3)C2)c(C)c1 (stereo not drawn)	1.12%
CC(=O)Nc1ccc(NC(=O)CSc2nnnn2-c2ccccc2F)cc1	9.54%
O=C(Nc1ccc(S(=O)(=O)Nc2ncccn2)cc1)C12CC3CC(CC(C3)C1)C2	1.99%
CCN(CC)CCCSc1nc2ccccc2s1	36% (active)
